{"source": "PubChem BioAssay AID540364", "about": "(The Scripps Research Institute Molecular Screening Center, 2011)", "note": "About 2,000 (0.56%) of roughly 360,000 compounds were called active.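 How the source made its calls: active means activation above the average of all compounds screened plus 3 SD, cutoff fixed separately per campaign (cut at about 7.5% in these data); inactive means the rest.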 For the sample, actives were picked, then their nearest neighbours and some compounds at random."}
{"assay": "GAA850 frataxin promoter reporter upregulation – cell-based, luciferase luminescence, HEK293 lucGAA850, primary screen (AID 540364);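 further: 0% = DMSO wells and 100% = 10 µM SAHA wells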", "conditions": "HEK293 lucGAA850 FXN promoter luciferase reporter, 24 h; at 6 µM; active compounds read high; percent of 10 µM SAHA response"}
{"smiles": "CCOC(=O)c1nn(-c2cccc(C)c2)cc1C(=O)c1ccccc1", "activation": "6.71% (inactive)"}
{"smiles": "COc1ccc(-c2csc(Cc3nc(O)cs3)n2)cc1", "activation": "21.7% (active)"}
{"smiles": "CC(C)c1ccc(NC2CCCN(C(=O)c3ccncc3)C2)cc1", "note": "(configuration not stated)", "activation": "3.59% (inactive)"}
{"smiles": "O=C(NC1CCCCC1)c1cc(C2CC2)on1", "activation": "2.15% (inactive)"}
{"smiles": "CCN(CC)CCNC(=O)c1sc2ncn(CC(=O)Nc3ccc(C)c(Cl)c3)c(=O)c2c1C", "activation": "0.29% (inactive)"}
{"smiles": "CC(C)(C)NC(=O)C(c1ccco1)N(Cc1ccc2c(c1)OCO2)C(=O)Cn1nnc2ccccc21", "note": "(configuration not stated)", "activation": "-3.64% (inactive)"}
{"smiles": "CC(C)c1cc(C(=O)N/N=C/C(Br)=C/c2ccccc2)n[nH]1", "activation": "9.41% (active)"}
{"smiles": "COc1ccccc1-c1c(C#N)c(N)nc2c1CCC2", "activation": "1.52% (inactive)"}
{"smiles": "CC(=O)N1c2ccc(S(=O)(=O)N3CCC(C(=O)NC4CCCC(C)C4C)CC3)cc2CC1C", "note": "(configuration not stated)", "activation": "1.08% (inactive)"}
{"smiles": "Cc1oc2c(F)c(F)c(F)c(F)c2c1S(=O)(=O)Nc1cccc(C(F)(F)F)c1", "activation": "-1.14% (inactive)"}
{"smiles": "O=C(N[C@H]1C/C=C\\C(c2cccc(F)c2)N(Cc2ccccc2)C(=O)C1)OCC1c2ccccc2-c2ccccc21", "note": "(some centres not stated)", "activation": "-2.16% (inactive)"}
{"smiles": "COc1cccc(CNS(=O)(=O)c2cc3c(cc2C)n(C)c(=O)c(=O)n3C)c1", "activation": "-0.74% (inactive)"}
{"smiles": "C[C@H](CO)N1C[C@H](C)[C@@H](CN(C)C(=O)c2cccc(F)c2)Oc2cc(-c3cncnc3)ccc2S1(=O)=O", "activation": "0.78% (inactive)"}
{"smiles": "N#CC1=C(SCc2ccc(C#N)cc2)N=C(N)C(c2nc(-c3ccccc3)cs2)C12CCCCC2", "note": "(configuration not stated)", "activation": "9.79% (active)"}
{"smiles": "COc1ccc(C2CC(=O)Nc3sc(=N)c4c(N)c(C#N)c(N)nc4c32)cc1OC", "note": "(configuration not stated)", "activation": "5.47% (inactive)"}
{"smiles": "O=C(/C=C/Nc1ccccc1)c1cnc(-c2ccccc2)s1", "activation": "-1.96% (inactive)"}
{"smiles": "CCCS(=O)(=O)N1CCC(C(=O)NCCCN(C)Cc2ccccc2)CC1", "activation": "-0.04% (inactive)"}
{"smiles": "COc1ccc(/C=C/C(=O)c2c(O)cc(OC)cc2OC)cc1", "activation": "1.23% (inactive)"}
{"smiles": "Nn1cnnc1N/N=C/c1cc([N+](=O)[O-])c(Cl)cc1Cl", "activation": "-1.71% (inactive)"}
{"smiles": "CCCn1c(=NC(C)=O)c(C(=O)OCC)cc2c(=O)n3ccccc3nc21", "activation": "5.78% (inactive)"}
{"smiles": "COC(=O)CCSc1cc([N+](=O)[O-])cc2c1c(C1OCCS1)nn2-c1ccccc1", "note": "(configuration not stated)", "activation": "4.76% (inactive)"}
{"smiles": "C[C@@]12C(=O)N(c3cccc(Br)c3)C(=O)N1[C@H](c1ccc(Cl)cc1)[C@@H]1C(=O)N(C3CCCCC3)C(=O)[C@@H]12", "activation": "7.88% (active)"}
{"smiles": "CCN(C[C@H]1N[C@@](CC)(C(=O)OC)[C@H]2C(=O)N(Cc3ccccc3)C(=O)[C@@H]12)S(=O)(=O)c1ccccc1", "activation": "3.23% (inactive)"}
{"smiles": "COc1ccc2cc(CCl)c(Cl)nc2c1", "activation": "2.75% (inactive)"}
{"smiles": "O=C(NCc1ccccc1)C(c1cccnc1)N(C(=O)c1csnn1)c1ccc(F)cc1", "note": "(configuration not stated)", "activation": "-0.33% (inactive)"}
{"smiles": "CCCCCOc1ccc(CSC2=NCCN2)cc1[N+](=O)[O-]", "activation": "8.36% (active)"}
{"smiles": "O=C1N=C(N2CCc3ccccc3C2)S/C1=C\\c1ccc(O)cc1", "activation": "-0.01% (inactive)"}
{"smiles": "N#CCCCn1c(O)c(N=NC(=O)C(O)c2ccccc2)c2ccccc21", "note": "(configuration not stated)", "activation": "1.76% (inactive)"}
{"smiles": "c1c2c(cc3sc(N4CCCCC4)nc13)OCCO2", "activation": "-6.92% (inactive)"}
{"smiles": "COc1cccc(OC)c1C(=O)Nc1ccc(Cc2ccncc2)cc1", "activation": "3.03% (inactive)"}
{"smiles": "CCOCCCNC(=O)c1cc2c(=O)n3ccccc3nc2s1", "activation": "3.92% (inactive)"}
{"smiles": "CC(C)Oc1ccc(C(CC(=O)N2CCOCC2)C(C)C)cc1", "note": "(configuration not stated)", "activation": "2.86% (inactive)"}
{"smiles": "CCOC(=O)C1CCN(c2ncnc3c2c(-c2ccccc2)cn3-c2ccc(C)cc2)CC1", "activation": "0.35% (inactive)"}
{"smiles": "Cc1ccsc1C(=O)NCCc1ccco1", "activation": "2.23% (inactive)"}
{"smiles": "CCOC(=O)c1ccc(-c2ccc3ncnc(N(C)Cc4sccc4C)c3c2)o1", "activation": "4.4% (inactive)"}
{"smiles": "Cc1cccc(C(=O)NC2CCN(CC(=O)Nc3cccc(Cl)c3)CC2)c1", "activation": "-1.24% (inactive)"}
{"smiles": "CCc1ccc(N(C(=O)c2csnn2)C(C(=O)NC2CCCCC2)c2ccncc2)cc1", "note": "(configuration not stated)", "activation": "8.57% (active)"}
{"smiles": "Cc1ccc(-c2c3c(=O)n(C)c(=O)n(C)c3cn2-c2ccccc2O)cc1", "activation": "-0.62% (inactive)"}
{"smiles": "Cc1ccc(S(=O)(=O)N(CC(=O)N/N=C/c2ccc(F)cc2)c2cccc3cccnc23)cc1", "activation": "-4.8% (inactive)"}
{"smiles": "Cc1ccc(NC(=O)c2ccc(Oc3ncccn3)cc2)cc1", "activation": "3.47% (inactive)"}
{"smiles": "COC(=O)c1ccc(CSc2nc3ccccc3c(=O)n2-c2cccc(OC)c2)o1", "activation": "10.1% (active)"}
{"smiles": "Cc1cc(OCc2cc(C(=O)NCc3cc(C(C)C)no3)no2)cc(C)c1Cl", "activation": "8.34% (active)"}
{"smiles": "O=C(/C=C/c1cc2c(cc1Br)OCO2)NCc1ccc(Cl)cc1", "activation": "1.84% (inactive)"}
{"smiles": "CC(=O)Nc1cc(-c2ccccc2N(C)C)cn2c(-c3ccc(F)c(Cl)c3)cnc12", "activation": "1.24% (inactive)"}
{"smiles": "CC(C)c1ccc(NS(=O)(=O)c2cn(C)c(=O)n(C)c2=O)cc1", "activation": "14.8% (active)"}
{"smiles": "CCOC(=O)C(=Cc1ccccc1)C(=O)c1ccccc1", "activation": "-4.25% (inactive)"}
{"smiles": "O=c1[nH]cnc2c1c(-c1ccccc1)cn2-c1ccc(F)cc1", "activation": "8.36% (active)"}
{"smiles": "COc1ccc(C(C)(O)c2nc(-c3ccc(C)c(C)c3)cs2)cc1", "note": "(configuration not stated)", "activation": "0.79% (inactive)"}
{"smiles": "CCn1c(CC(=O)Nc2ccccc2C)nnc1SCC(=O)NC1=NCCS1", "activation": "-0.89% (inactive)"}
{"smiles": "CC12C(=O)N(c3ccccc3)C(=O)C1C(c1ccccc1)N1CCCN12", "note": "(configuration not stated)", "activation": "-0.94% (inactive)"}
{"smiles": "Cc1ccc(C2CC(c3cccc(C)c3)n3nc(N)nc3N2)cc1", "note": "(configuration not stated)", "activation": "-0.54% (inactive)"}
{"smiles": "CCC(c1nnnn1Cc1ccccc1)N(Cc1cc2cc(OC)ccc2[nH]c1=O)CC1CCCO1", "note": "(configuration not stated)", "activation": "5.86% (inactive)"}
{"smiles": "COc1ccc(-c2nnc(NC(=O)CS(=O)(=O)c3ccc(Cl)cc3)o2)c(OC)c1", "activation": "2.95% (inactive)"}
{"smiles": "COc1ccccc1-c1nc(C(F)(F)F)c(OC)o1", "activation": "0.69% (inactive)"}
{"smiles": "COc1ccc(NC(=O)CC2C(=O)OCC3CCCCN32)cc1Cl", "note": "(configuration not stated)", "activation": "3.58% (inactive)"}
{"smiles": "c1ccc(-c2cc(-c3ccccc3)[nH]n2)cc1", "activation": "10.4% (active)"}
{"smiles": "COc1ccc(-n2nc(C(=O)NCC(=O)Nc3cccc(C)n3)c3ccccc3c2=O)cc1", "activation": "-0.56% (inactive)"}
{"smiles": "Cc1cc(C(=O)N/N=C\\C(Br)=C\\c2ccccc2)c(C)o1", "activation": "11.4% (active)"}
{"smiles": "COc1ccc([C@@H]2[C@@H]3C(=O)N(C(C)(C)C)C(=O)[C@@H]3[C@]3(Cc4ccccc4)C(=O)N(c4cccc(Br)c4)C(=O)N23)cc1", "activation": "0.35% (inactive)"}
{"smiles": "Cc1ccc(NC(=O)COc2ccc(/C=C3/NC(=O)NC3=O)cc2)cc1", "activation": "-1.99% (inactive)"}
{"smiles": "CCC(=O)NC(=Nc1nc2ccccc2s1)NC(=O)CC", "activation": "8.95% (active)"}
{"smiles": "Cc1ccc(-c2nnc(-n3nnc4ccccc43)c3ccccc23)cc1", "activation": "3.17% (inactive)"}
